Screens from PubChem BioAssay.
PRMT1 FP inh = PRMT1 methyltransferase inhibitors, primary screen, biochemical, fluorescence polarization; inhibition, % at 2.79 µM; AID 652257, 2013; Protein arginine N-methyltransferase 1 (Homo sapiens), Q99873; recombinant PRMT1, activity-based probe fluorescence polarization; hit rate 1.3% among 370,000;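 active means inhibition above about 21% made by adding two undisclosed values, limit read from the data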
rCAG RNA binder = binders of r(CAG) RNA repeats, primary screen, biochemical, fluorescence | r(CAG) RNA repeat, TO-PRO-1 dye displacement fluorescence | inhibition, % at 3 µM | hit rate 1.3% among 370,000;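 active means inhibition above the plate cutoff, the mean of all test compounds on that plate plus 3 SD, cut at about 35% in these data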;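 further: higher means more dye released from RNA so lower well fluorescence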
MBD2 DNA inh = inhibitors of MBD2 binding to methylated DNA, primary screen, biochemical, TR-FRET, DNA-binding domain, human | MBD2 binding to methylated oligonucleotide | inhibition, % at 4.4 µM | hit rate 0.31% among 370,000 | AID 686964, 2013; in the data active means inhibition above about 13%
LEDGF integ inh = blockers of LEDGF/p75-dependent integrase strand transfer – biochemical, TR-FRET, high throughput, primary screen; TR-FRET IN-LEDGF/p75 DNA integration, Eu/Cy5; inhibition, % at 3.7 µM; hit rate 0.64% among 370,000; AID 743269, 2014;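 active means inhibition above the screen-wide mean plus 3 SD, cut at about 13% in these data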;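 further: signal is the Cy5 over europium emission ratio at 671 and 618 nm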
UHRF1 MBD2 ctr = UHRF1 methylated DNA binding inhibitors, primary screen, counter-screen for MBD2 inhibitor project, biochemical, TR-FRET, human UHRF1, single concentration; UHRF1 binding to methylated oligo; hit rate 0.75% among 370,000; inhibition, % at 4.4 µM; AID 687016, 2013;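 further: UHRF1 SRA domain binding a hemimethylated CpG hairpin DNA probe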
ABHD5-PLIN5 inh = ABHD5-PLIN5 interaction inhibitors, primary screen, cell lysate, split luciferase complementation, luminescence | Split G. princeps luciferase complementation, 4 h | AID 602281, 2012 | Perilipin-5 (Homo sapiens) + 1-acylglycerol-3-phosphate O-acyltransferase ABHD5 (Homo … | hit rate 0.78% among 360,000 | inhibition, % at 4 µM;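 active means inhibition above the mean inhibition across every tested compound plus 3 SD, cut at about 22% in these data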
Target sequence (Q00G26 whole entry, looked up): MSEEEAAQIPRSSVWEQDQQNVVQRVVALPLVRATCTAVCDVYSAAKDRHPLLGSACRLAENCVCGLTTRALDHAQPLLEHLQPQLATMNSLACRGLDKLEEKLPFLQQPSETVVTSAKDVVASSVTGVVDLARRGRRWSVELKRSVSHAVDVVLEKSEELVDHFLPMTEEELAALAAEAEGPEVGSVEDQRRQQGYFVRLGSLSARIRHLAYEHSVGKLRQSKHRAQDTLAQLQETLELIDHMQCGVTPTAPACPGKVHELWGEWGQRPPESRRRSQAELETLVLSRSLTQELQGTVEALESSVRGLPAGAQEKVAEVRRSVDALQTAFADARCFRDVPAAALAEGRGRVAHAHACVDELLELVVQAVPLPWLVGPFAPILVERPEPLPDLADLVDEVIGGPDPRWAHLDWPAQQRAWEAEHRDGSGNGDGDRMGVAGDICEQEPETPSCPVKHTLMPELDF
Target sequence (Q8WTS1 whole entry, looked up): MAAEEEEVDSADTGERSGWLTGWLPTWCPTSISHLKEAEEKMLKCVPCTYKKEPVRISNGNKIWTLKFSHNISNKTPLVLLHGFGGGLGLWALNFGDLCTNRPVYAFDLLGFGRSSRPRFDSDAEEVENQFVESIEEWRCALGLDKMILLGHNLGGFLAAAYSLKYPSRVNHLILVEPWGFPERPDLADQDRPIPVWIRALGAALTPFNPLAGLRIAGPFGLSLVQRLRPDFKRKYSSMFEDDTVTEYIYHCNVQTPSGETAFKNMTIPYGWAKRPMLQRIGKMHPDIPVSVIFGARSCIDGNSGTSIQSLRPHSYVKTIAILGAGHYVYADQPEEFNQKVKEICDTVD
UHRF1 DNA bind = UHRF1 methylated DNA binding inhibitors, counter-screen for MBD2 inhibitor project, biochemical, TR-FRET, human UHRF1. shares compounds with MBD2 DNA inh. UHRF1 binding to methylated oligonucleotide. inhibition, % at 4.4 µM. hit rate 25% among 1,000;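 further: UHRF1 SRA domain binding a labeled hemimethylated CpG hairpin DNA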
MBD2 DBD conf = inhibitors of MBD2 binding to methylated DNA, confirmation, biochemical, TR-FRET, DNA-binding domain, human; shares compounds with MBD2 DNA inh; inhibition, % at 4.4 µM; hit rate 26% among 1,000; TR-FRET MBD2-DBD binding to methylated oligonucleotide; in the data active means inhibition above about 14%
Of the large screens only hits and unclear results are named; the others gave an inactive call (follow-up assays come after a bar, where shown). Sampled rows, rich in hits. Any-hit rate of the full collection: about 4.1%. Unless noted, no stated cut-off is given here; in the data, active means inhibition above about 21%; inactive means the rest.

CCOC(=O)C1=C(COC(=O)C2CC(=O)N(c3ccc(C)cc3)C2)NC(=O)NC1C (centres undefined)	MBD2 DNA inh 14, UHRF1 MBD2 ctr 37 | UHRF1 DNA bind inactive | MBD2 DBD conf inactive
CC(NC(=O)COc1ccccc1-c1ccccc1)c1ccccc1 (centres undefined)	none
O=C(O)COc1ccc(/C=N/NC(=O)c2ccccc2Br)cc1	none (no result: PRMT1 FP inh, rCAG RNA binder, MBD2 DNA inh, LEDGF integ inh, UHRF1 MBD2 ctr)
Cc1ccc(-c2cc(-c3nnc(SCC(=O)Nc4ccc(OCc5ccccc5)cc4)n3N)[nH]n2)cc1	none (no result: ABHD5-PLIN5 inh)
CCN(CC)C(=O)c1cc2c(=O)c3cc(F)ccc3oc2nc1C	MBD2 DNA inh 19 | UHRF1 DNA bind inactive | MBD2 DBD conf inactive
Cc1nn(-c2ccc(F)cc2)c(Cl)c1/C=N/NC(=O)c1cccs1	none
OCCCNc1c2ccccc2nc2ccccc12	MBD2 DNA inh 31, UHRF1 MBD2 ctr 28 | UHRF1 DNA bind 33 | MBD2 DBD conf 34
Cc1cc(NC(=O)CSc2ccc3nnc(CCNC(=O)c4ccccc4)n3n2)no1	none
CCOc1ccc(CCNC(=O)c2ccc3[nH]ccc3c2)cc1OCC	none (no result: rCAG RNA binder, ABHD5-PLIN5 inh)
COc1ccccc1N=Nc1ccc(O)c2ncccc12	none
CN(C(=O)CN1CCCCCC1)c1c(N)n(Cc2ccccc2)c(=O)[nH]c1=O	none
CC1(C(=O)NS(=O)(=O)c2ccc(Br)cc2)CCN1C(=O)CC1CCCCC1 (centres undefined)	MBD2 DNA inh 18 | UHRF1 DNA bind inactive | MBD2 DBD conf inactive
COc1cccc(NC(=S)N2CCN(Cc3ccccc3)CC2)c1	MBD2 DNA inh 17 | UHRF1 DNA bind inactive | MBD2 DBD conf inactive
CCCCCCCCN1C(=O)N2Cc3ccc(C)cc3C2CS1(=O)=O (centres undefined)	none (no result: ABHD5-PLIN5 inh)
C=CCN1[C@H](C#N)[C@@H](c2ccc(C#Cc3cccc(OC)c3)cc2)[C@H]1CO	MBD2 DNA inh 15 (no result: ABHD5-PLIN5 inh) | UHRF1 DNA bind inactive | MBD2 DBD conf inactive
OCCC(N1CCOCC1)C(O)(c1ccccc1)c1ccccc1 (centres undefined)	none (no result: ABHD5-PLIN5 inh)
COCCN(C(=O)C1CCCC1)c1c(N)n(Cc2ccccc2)c(=O)[nH]c1=O	none
CN(CC(=O)Nc1ccccc1Cl)C(=O)CSc1nc2ccccc2s1	none
C=CCNc1cccc2c1S(=O)(=O)N[C@@H](Cc1ccccc1)CO2	none (no result: ABHD5-PLIN5 inh)
COc1ccc(-c2nc3ccc(C)cn3c2Cc2ccccc2C(F)(F)F)cc1OC	MBD2 DNA inh 14, UHRF1 MBD2 ctr 21 (no result: ABHD5-PLIN5 inh) | UHRF1 DNA bind inactive | MBD2 DBD conf inactive
O=[N+]([O-])c1c(NCCO)cc(N2CCCCCC2)c2nonc12	none
CC(=O)c1cc(-c2ccc(F)cc2)n(CCC(=O)NC(C)(C)C)c1C	MBD2 DNA inh 36, LEDGF integ inh 15, UHRF1 MBD2 ctr 83 | UHRF1 DNA bind inactive | MBD2 DBD conf inactive
Cc1ccc(C)c2nc(Cl)c(C#N)cc12	MBD2 DNA inh 14 | UHRF1 DNA bind inactive | MBD2 DBD conf inactive
C=CC[C@@H](CC(=O)N(CCO)Cc1ccccc1)C(=O)N[C@@H](C)COC(=O)[C@@H](CC=C)CC(=O)OC(C)(C)C	MBD2 DNA inh 17, UHRF1 MBD2 ctr 27 | UHRF1 DNA bind inactive | MBD2 DBD conf inactive
O=C(Nc1cnc2ccccc2c1)N1CCOCC1	MBD2 DNA inh 16 | UHRF1 DNA bind inactive | MBD2 DBD conf inactive
O=C(NCc1ccccc1)[C@@H]1CCCN1C(=O)[C@H]1CCCN1C(=O)c1ccc(F)c(C(F)(F)F)c1	none (no result: ABHD5-PLIN5 inh)
CCOC(=O)c1cnc2c(cnn2C)c1NCc1ccc(OC)cc1	MBD2 DNA inh 44 | UHRF1 DNA bind inactive | MBD2 DBD conf inactive
Cc1ccc(C(=O)CC(C(=O)O)n2cncn2)cc1 (centres undefined)	MBD2 DNA inh 41 | UHRF1 DNA bind inactive | MBD2 DBD conf inactive
COc1ccccc1NC(=O)N1CCN(CCc2ccccc2)CC1	none
COC(=O)c1ccccc1-c1ccc(/C=C2\C(=O)N(c3ccccc3)N=C2c2ccccc2)o1	none
Cc1ccc(Cn2cc(CN(C(C)(C)C)S(=O)(=O)c3ccc(F)cc3Br)nn2)cc1	none (no result: ABHD5-PLIN5 inh)
CCOC(=O)[C@]12CCCCC/C=C\1N(Cc1ccc(OC)cc1)C(=O)[C@H]2CC(=O)NCc1cccc(C(F)(F)F)c1	none (no result: ABHD5-PLIN5 inh)
Cc1cc2[nH]c3c4ccccc4nc(C)c3c2cc1C	MBD2 DNA inh 17 | UHRF1 DNA bind inactive | MBD2 DBD conf 33
O=C(Nc1ccc(N2CCCCC2)cc1)c1cccnc1	none
C=C(C)C#CCNCc1ccccc1	none (no result: ABHD5-PLIN5 inh)
COc1ccc(N(C)S(=O)(=O)c2cccc(C(=O)Nc3nc(C)c(C(C)=O)s3)c2)cc1	MBD2 DNA inh 15 | UHRF1 DNA bind inactive | MBD2 DBD conf inactive
C=C(C)C(=O)Nc1cccc(C2=NOC3(C2)C[C@@H](C(N)=O)N(C(=O)/C=C/CC)C3)c1 (some centres undefined)	MBD2 DNA inh 39, UHRF1 MBD2 ctr 67 | UHRF1 DNA bind 69 | MBD2 DBD conf 43
CC[C@@H](CCCc1ccc(F)cc1)CN(Cc1ccc(OC)cc1)S(=O)(=O)c1ccc(C)cc1	none (no result: ABHD5-PLIN5 inh)
CC(C)CN(C(=O)CSc1nc2ccccc2c(=O)[nH]1)c1c(N)n(CC(C)C)c(=O)[nH]c1=O	MBD2 DNA inh 25 | UHRF1 DNA bind inactive | MBD2 DBD conf inactive
CC(C)(C)C(=O)Nc1cc(S(=O)(=O)N2CCCCC2)ccc1N1CCCCC1	MBD2 DNA inh 14 | UHRF1 DNA bind inactive | MBD2 DBD conf inactive
O=C(NCCCN1CCOCC1)C1Nc2ccc(OC(F)(F)F)cc2C2C=CCC12 (centres undefined)	none
O=C(NCCc1ccccc1)c1ccc(NC(=O)C2CC2)cc1	none
CCOC(=O)Cn1cc(CN2C(C(=O)OC)CN(C3CCCC3)CCS2(=O)=O)nn1 (centres undefined)	none (no result: ABHD5-PLIN5 inh)
CC(C)NS(=O)(=O)c1ccc(OCC(=O)N2CCCC2)c(Cl)c1	MBD2 DNA inh 24 | UHRF1 DNA bind inactive | MBD2 DBD conf inactive
